# Experimental data from the supplement of paper PMC7530171.
# Counter-ions that a name gives are not always drawn. ± gives the standard deviation.
# Experiments:
# THP-1 = THP-1 cell loss relative to DMSO control; higher = more host cell loss (toxicity); extreme values may be limits of the assay; conditions: 10 µM; 4 days; infection: M. tuberculosis H37Rv
# Experimental: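 OICR kinase inhibitor library screened in duplicate at 10 uM against M. tuberculosis-infected THP-1 macrophages, 4 days at 37 C. THP-1 cell loss (cytotoxicity or loss of adherence) was quantified from Hoechst-stained nuclei counts by high-content imaging and normalised to the 1% DMSO control; 100 = complete loss of host cells.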
# [1] = test system: THP-1 macrophages infected with Mycobacterium tuberculosis H37Rv; test: intracellular M.tb growth inhibition relative to DMSO (0) and 4 uM bedaquiline (100); higher = stronger inhibition of intracellular bacterial growth; conditions: 10 µM; 4 days
# Experimental: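 OICR kinase inhibitor library screened in duplicate at 10 uM against THP-1 macrophages (PMA-differentiated) infected with M. tuberculosis H37Rv-pTEC27 (tdTomato RFP), 4 days at 37 C. Rows with complete host cell loss (placeholder inhibition 0, cell loss 100) were removed.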
structure (smiles),measurement,setting,value
Cc1ccc(NC(=O)c2ccc(CN3CCN(C)CC3)cc2)cc1Nc1nc(-c2cccnc2)cs1 [Masitinib mesylate],THP-1 cell loss,THP-1,62.9 ± 7.5%
same,intracellular M.tb growth inhibition,[1],95.5 ± 1.8%
CN(C)CC(C)(C)CNc1nn2c(-c3ccccc3)nnc2cc1C1CCC1,THP-1 cell loss,THP-1,18.4 ± 1.3%
same,intracellular M.tb growth inhibition,[1],-56.3 ± 120%
NC(=O)c1ccc(-c2nc(-c3ccccn3)c(-c3ccc4c(c3)OCO4)[nH]2)cc1,THP-1 cell loss,THP-1,0.126 ± 0.18%
same,intracellular M.tb growth inhibition,[1],17.9 ± 36%
NC(=O)c1ccc2[nH]ccc2c1,intracellular M.tb growth inhibition,[1],10.6 ± 2.2%
CC1=C(C(=O)Nc2cc3cn[nH]c3cc2F)C(c2ccc(C(F)(F)F)cc2)CC(=O)N1 (centres undefined),THP-1 cell loss,THP-1,0%
same,intracellular M.tb growth inhibition,[1],-101 ± 100%
Nc1nccc(Oc2ccc(NC(=O)c3c[nH]cc(-c4ccc(F)cc4)c3=O)cc2F)c1Cl,intracellular M.tb growth inhibition,[1],37 ± 33%
O=C1NC(=O)C(c2ccccc2[N+](=O)[O-])=C1Nc1ccc(O)c(Cl)c1,THP-1 cell loss,THP-1,3.73 ± 5.3%
same,intracellular M.tb growth inhibition,[1],-38.8 ± 82%
CC[C@H](CO)Nc1nc(NCc2ccccc2)c2ncn(C(C)C)c2n1 [Roscovitine],intracellular M.tb growth inhibition,[1],-23.1 ± 47%
COc1cc(OC)c(C=C2C(=O)Nc3ccccc32)c(OC)c1,THP-1 cell loss,THP-1,45.3 ± 6.7%
same,intracellular M.tb growth inhibition,[1],4.9 ± 6.5%
C[C@@H](Oc1cc(-n2cnc3ccc(CN4CCN(C)CC4)cc32)sc1C(N)=O)c1ccccc1C(F)(F)F,intracellular M.tb growth inhibition,[1],-31.9 ± 42%
Cc1nc2sccn2c(=O)c1CCN1CCC(=C(c2ccccc2)c2ccc(F)cc2)CC1,intracellular M.tb growth inhibition,[1],58.1 ± 4.4%
O=C(Nc1cc(C(F)(F)F)cc(C(F)(F)F)c1)c1cc(Cl)ccc1O,THP-1 cell loss,THP-1,53 ± 46%
same,intracellular M.tb growth inhibition,[1],64.7 ± 16%
COc1cc2ncnc(Nc3ccc(Cl)cc3F)c2cc1OC,THP-1 cell loss,THP-1,0.676 ± 0.63%
same,intracellular M.tb growth inhibition,[1],48.4 ± 20%
Cc1cc2c(F)c(Oc3ncnn4cc(OC[C@@H](C)O)c(C)c34)ccc2[nH]1 [Brivanib],THP-1 cell loss,THP-1,25.4 ± 0.91%
same,intracellular M.tb growth inhibition,[1],-66.6 ± 160%
Cc1ccc(F)c(NC(=O)Nc2ccc(-c3cccc4[nH]nc(N)c34)cc2)c1,THP-1 cell loss,THP-1,84.1 ± 22%
same,intracellular M.tb growth inhibition,[1],-14.6 ± 21%
OCCC#Cc1nc(-c2ccc(F)cc2)c(-c2ccncc2)n1CCCc1ccccc1,THP-1 cell loss,THP-1,66.42 ± 0.12%
same,intracellular M.tb growth inhibition,[1],14.2 ± 4.9%
COc1cc2ncnc(Nc3ccc(O)c(Br)c3)c2cc1OC,THP-1 cell loss,THP-1,15.2 ± 1.4%
same,intracellular M.tb growth inhibition,[1],13.5 ± 42%
S=C(NCc1ccc2c(c1)OCO2)N1CCN(c2ncnc3c2oc2ccccc23)CC1,THP-1 cell loss,THP-1,20.7 ± 25%
same,intracellular M.tb growth inhibition,[1],-35.5 ± 71%
CC(=O)c1ccc(N2CCOCC2)cc1O,THP-1 cell loss,THP-1,16.46 ± 0.081%
same,intracellular M.tb growth inhibition,[1],-148 ± 170%
CCc1cncnc1N1CCN(Cc2nc3ccc(C(F)(F)F)cc3[nH]2)CC1,intracellular M.tb growth inhibition,[1],16.2 ± 23%
Cc1c(NC(=O)OC[C@@H]2COCCN2)cn2ncnc(Nc3ccc4c(cnn4Cc4cccc(F)c4)c3)c12,THP-1 cell loss,THP-1,16.7 ± 9.5%
same,intracellular M.tb growth inhibition,[1],48.3 ± 10%
NC(=O)c1ccc2nc(-c3ccc(Oc4ccc(Cl)cc4)cc3)[nH]c2c1 [Chk2 Inhibitor II],THP-1 cell loss,THP-1,48.8 ± 4.4%
same,intracellular M.tb growth inhibition,[1],38.6 ± 14%
COc1cc2ncnc(Nc3ccc(F)c(Cl)c3)c2cc1OCCCN1CCOCC1 [Gefitinib],THP-1 cell loss,THP-1,12.5 ± 5.5%
same,intracellular M.tb growth inhibition,[1],54.4 ± 28%
CC(C)(C)c1cc(NC(=O)Nc2ccc(-c3cn4c(n3)sc3cc(OCCN5CCOCC5)ccc34)cc2)no1,THP-1 cell loss,THP-1,82.1 ± 1.3%
same,intracellular M.tb growth inhibition,[1],85.7 ± 43%
COc1cc2c(Nc3ccc(NC(=O)c4ccccc4)cc3)ncnc2cc1OCCCN1CCOCC1,THP-1 cell loss,THP-1,27.2 ± 1.4%
same,intracellular M.tb growth inhibition,[1],-10.1 ± 48%
O=S(=O)(c1cccc2c(Cl)cccc12)N1CCCNCC1 [ML 9 hydrochloride],THP-1 cell loss,THP-1,31.1 ± 21%
same,intracellular M.tb growth inhibition,[1],-14 ± 4.8%
O=C1NC(=O)[C@@H](c2cn3c4c(cccc24)CCC3)[C@@H]1c1c[nH]c2ccccc12,THP-1 cell loss,THP-1,43.4 ± 7.2%
same,intracellular M.tb growth inhibition,[1],-118 ± 200%
CC(C)c1cnn2c(NCc3ccccc3)cc(NCCCCCCN)nc12 [BS-181 hydrochloride],THP-1 cell loss,THP-1,90.8 ± 13%
same,intracellular M.tb growth inhibition,[1],3.6 ± 5.1%
Oc1ccc(-c2nc(-c3ccc(F)cc3)c(-c3ccncc3)[nH]2)cc1,THP-1 cell loss,THP-1,8.45 ± 0.56%
same,intracellular M.tb growth inhibition,[1],8.19 ± 7.9%
Nc1ncnc2nc(-c3ccc(N4CCOCC4)nc3)cc(-c3cccc(Br)c3)c12 [ABT-702 dihydrochloride],THP-1 cell loss,THP-1,24.4 ± 13%
same,intracellular M.tb growth inhibition,[1],29.6 ± 24%
O=c1oc2c(O)c(O)cc3c(=O)oc4c(O)c(O)cc1c4c23 [Ellagic acid],THP-1 cell loss,THP-1,5.06 ± 7.2%
same,intracellular M.tb growth inhibition,[1],-20.9 ± 30%
Cc1cc(Nc2cc(N3CCN(C)CC3)nc(/C=C/c3ccccc3)n2)n[nH]1,THP-1 cell loss,THP-1,70.7 ± 19%
same,intracellular M.tb growth inhibition,[1],-329 ± 400%
O=C(O)c1ccc2c(c1)nc(Nc1cccc(Cl)c1)c1ccncc12,THP-1 cell loss,THP-1,66.8 ± 1.6%
same,intracellular M.tb growth inhibition,[1],-112 ± 130%
COc1cc2nccc(Oc3ccc(NC(=O)Nc4cc(C)on4)c(Cl)c3)c2cc1OC,THP-1 cell loss,THP-1,27.4 ± 5%
same,intracellular M.tb growth inhibition,[1],-5.89 ± 83%
CO[C@H]1C[C@@H]2CC[C@@H](C)[C@@](O)(O2)C(=O)C(=O)N2CCCC[C@H]2C(=O)O[C@H]([C@H](C)C[C@@H]2CC[C@@H](O)[C@H](OC)C2)CC(=O)[C@H](C)/C=C(\C)[C@@H](O)[C@@H](OC)C(=O)[C@H](C)C[C@H](C)/C=C/C=C/C=C/1C [Rapamycin],THP-1 cell loss,THP-1,33.4 ± 6.3%
same,intracellular M.tb growth inhibition,[1],15.9 ± 11%
NCC(=O)Nc1ccc(-n2nc(C(F)(F)F)cc2-c2ccc3c(ccc4ccccc43)c2)cc1,intracellular M.tb growth inhibition,[1],92.3 ± 8.1%
O=C1NC(=O)/C(=C/c2ccc(-c3ccc(F)cc3O)o2)S1,THP-1 cell loss,THP-1,39.7 ± 23%
same,intracellular M.tb growth inhibition,[1],25.3 ± 6.9%
CC(C)N(CCC(=O)c1ccc2ccccc2c1)Cc1ccccc1,THP-1 cell loss,THP-1,3.99 ± 5.6%
same,intracellular M.tb growth inhibition,[1],22.8 ± 6.8%
